# According to the antibiotic and cytotoxicity screens of Wong et al. (2023):
# Hit rate of the full screen: of about 39,000 compounds, about 500 (1.3%) were called active. The list comes from a sample in which actives are over-represented; it also holds similar structures and randomly drawn compounds.
# Test system: S. aureus RN4220
# Test: growth inhibition call (relative growth <= 0.2)
# Settings: 50 µM
row,SMILES,growth inhibition call
1,COc1cccc(CNC(=O)c2cc3c(c(-c4cccc(-c5ccncc5)c4)n2)[C@@H](CCO)N([S@](=O)C(C)(C)C)C3)c1,inactive
2,CC(C)NC(=O)Nc1ccc2c(c1)C(=O)N([C@H](C)CO)C[C@@H](C)[C@@H](CN(C)C(=O)Nc1ccc(C(F)(F)F)cc1)OCCCC[C@@H](C)O2,inactive
3,Cc1cn2nc([C@@H]3CCCCN3C(=O)c3cc(Cl)ccc3NS(C)(=O)=O)cc2nc1N1CC[C@H](N)C1,inactive
4,C[C@H]1CN([C@@H](C)CO)C(=O)c2cc(C#Cc3ccc(F)cc3)cnc2O[C@@H]1CN(C)CC1CCOCC1,inactive
5,NCCCC[C@H](NC(=O)[C@@H]1CCCN1C(=O)[C@@H]1CSSC[C@H](N)C(=O)N[C@@H](Cc2ccccc2)C(=O)N[C@@H](Cc2ccccc2)C(=O)NC(CCC(N)=O)C(=O)N[C@@H](CC(N)=O)C(=O)N1)C(=O)NCC(N)=O (stereo partly specified),inactive
6,Cc1cc(C(=O)Nc2cccc3c2O[C@H](CN(C)C(=O)Nc2ccccc2)[C@@H](C)CN([C@H](C)CO)C3=O)n(C)n1,inactive
7,CC(C)C[C@H]1NC(=O)[C@@H](CCCN)NC(=O)[C@H](C(C)C)NC(=O)[C@H]2CCCN2C(=O)[C@@H](Cc2ccccc2)NC(=O)[C@@H](CC(C)C)NC(=O)[C@@H](CCCN)NC(=O)[C@H](C(C)C)NC(=O)[C@H]2CCCN2C(=O)[C@@H](Cc2ccccc2)NC1=O,inactive
8,C[C@@H]1CN([C@@H](C)CO)C(=O)c2cccc(NC(=O)C3CCOCC3)c2O[C@@H]1CN(C)Cc1ccncc1,inactive
9,COC(=O)c1c2oc(c1C(=O)OC)C(=O)N[C@H](Cc1ccccc1)Cn1cc(nn1)[C@@H](Cc1ccccc1)NC(=O)N[C@@H](COC(=O)NCCCCCC(=O)NO)CC2,inactive
10,O=C(O)c1ccc2cc(-c3ccc(O)c(C45CC6CC(CC(C6)C4)C5)c3)ccc2c1,active
11,C[C@H]1CN([C@@H](C)CO)C(=O)c2ccccc2-c2ccccc2CO[C@H]1CN(C)Cc1ccccc1C(F)(F)F,inactive
12,CC(C)(C)c1ccc(OC[C@@H](O)CN)cc1,active
13,C[C@@H]1CN([C@H](C)CO)C(=O)CCCn2nncc2CO[C@@H]1CN(C)C(=O)Nc1cccc(C(F)(F)F)c1,active
14,C=Cn1cnc2c1c(=O)n(C)c(=O)n2C,inactive
15,COc1ccc2c3c(n(c2c1)C)[C@H](CO)N(Cc1cc(cc(c1)OC)OC)C[C@]13CN(C1)C(=O)NC(C)C,inactive
16,CC(=O)Oc1ccccc1C(=O)Nc1ncc([N+](=O)[O-])s1,active
17,CCCCCCCCC=CCCCCCCCC(=O)[O-].[NH3+]CCO,inactive
18,O=C(N[C@@H](c1ccc(-c2ccccc2)cc1)c1cnccn1)C1CCN(CCCOc2ccccc2)CC1,inactive
19,CS(=O)(=O)N1C[C@@H]2OCC[C@@H]2[C@H](C(=O)NCc2cccnc2)C1,inactive

row,SMILES,growth inhibition call
1,CCS(=O)(=O)Nc1ccc2c(c1)C(=O)N(C)C[C@H](OC)[C@@H](C)CN(Cc1nccs1)[C@H](C)CO2,inactive
2,CO[C@H](CN(C)C(=O)c1ccccc1F)[C@@H](C)CN([C@@H](C)CO)S(=O)(=O)c1ccc(Cl)cc1,inactive
3,CO[C@@H]1CN(C)C(=O)c2cc(NC(=O)Nc3cccc(Cl)c3)ccc2OC[C@H](C)N(C(=O)Nc2c(C)noc2C)C[C@H]1C,inactive
4,C[C@H](CO)N1C[C@H](C)[C@H](CN(C)Cc2ccc(C(=O)O)cc2)OCCCC[C@H](C)Oc2ccc(NS(=O)(=O)c3ccc(F)cc3)cc2C1=O,inactive
5,C/C=C/C1=C(C(=O)O)N2C(=O)[C@@H](NC(=O)[C@H](N)c3ccc(O)cc3)[C@H]2SC1,active
6,C[C@@H]1CCCCO[C@@H](CN(C)C(=O)Nc2cccc3ccccc23)[C@H](C)CN([C@H](C)CO)C(=O)c2cc(NS(=O)(=O)c3ccccc3)ccc2O1,inactive
7,C[C@@H]1CN([C@H](C)CO)C(=O)Cc2cc(NS(=O)(=O)c3cn(C)cn3)ccc2O[C@H]1CN(C)CC1CCCCC1,inactive
8,O=C(N[C@H]1C=C[C@H](CC(=O)N2CCOCC2)O[C@@H]1CO)c1ccc2c(c1)OCO2,inactive
9,C[C@@H]1CN([C@H](C)CO)C(=O)CCCn2nncc2CO[C@H]1CN(C)C(=O)Nc1cccc(C(F)(F)F)c1,active
10,CO[C@H](CN(C)S(=O)(=O)c1cn(C)cn1)[C@H](C)CN(C(=O)Nc1ccc(C(F)(F)F)cc1)[C@@H](C)CO,active
11,C=CCOC(=O)O[C@H]1[C@@H](OC)O[C@H](COC(=O)NCCCCCC(=O)NO)[C@@H](OC(=O)[C@H](CC=C)Cc2cccc(Br)c2)[C@@H]1OC(=O)[C@H](CC=C)Cc1ccccc1,inactive
12,Cc1oc(=O)oc1CN1CCN(c2cc3c(cc2F)c(=O)c(C(=O)O)c2n3C(C)S2)CC1 (stereo unspecified),active
13,CN1C(=O)c2cc(NC(=O)Nc3ccccc3F)ccc2OC[C@@H]2O[C@@H](CC(=O)NCc3ccc(-c4ccccc4)cc3)CC[C@H]21,inactive
14,CCCCCCc1ccc(O)cc1O.Nc1c2ccccc2nc2ccccc12,inactive
15,C[C@H]1CN([C@@H](C)CO)C(=O)c2cc(NC(=O)Nc3ccc(C(F)(F)F)cc3)ccc2O[C@@H]1CN(C)C(=O)Nc1ccc2c(c1)OCO2,inactive
16,CN[C@@H]1[C@@H](O[C@@]2(C)O[C@H](CO)[C@@H](N)[C@H](O)[C@H]2O)O[C@H]2C[C@@H](N)[C@@H](O[C@H]3[C@H](O)[C@@H](O)[C@H](N)C[C@@H]3N)O[C@@H]2[C@@H]1O,inactive
17,C[C@H]1CN([C@@H](C)CO)C(=O)c2cc(NS(C)(=O)=O)ccc2O[C@@H]1CN(C)C(=O)Nc1ccc(F)cc1,inactive
18,C[C@@H]1CN([C@H](C)CO)C(=O)c2cc(NS(=O)(=O)c3ccc(F)cc3)ccc2O[C@@H](C)CCCCO[C@H]1CN(C)C(=O)Nc1ccccc1,inactive
19,C[C@H]1CN([C@@H](C)CO)C(=O)c2cc(NC(=O)Nc3ccc(C(F)(F)F)cc3)ccc2O[C@@H]1CN(C)Cc1ccccc1,inactive

row,SMILES,growth inhibition call
1,CN(C)C(=O)C[C@H]1C=C[C@@H](NC(=O)C2CC2)[C@H](CO)O1,inactive
2,O=C(C[C@@H]1C[C@@H]2c3cc(NS(=O)(=O)c4ccc(F)cc4)ccc3O[C@@H]2[C@H](CO)O1)NCc1cccc(F)c1,inactive
3,CCN(CC)S(=O)(=O)c1ccc(C(=O)O)cc1,inactive
4,Clc1ccc(CON=C(Cn2ccnc2)c2ccc(Cl)cc2Cl)c(Cl)c1.O=[N+]([O-])O,active
5,COc1ccc2c3c([nH]c2c1)[C@H](CO)N(C[C@]13CN(Cc2cc(on2)-c2ccccc2)C1)C(=O)Nc1ccc(cc1)F,inactive
6,COc1ccc(C[C@H](N)C(=O)N[C@H]2[C@@H](O)[C@@H](n3cnc4c(N(C)C)ncnc43)O[C@@H]2CO)cc1,active
7,COc1cc(Cc2cc3c(c(CCc4ccccc4)n2)[Si](C(C)C)(C(C)C)O[C@H]3c2ccccc2)cc(OC)c1OC,active
8,C[C@H]1CCCCO[C@H](CN(C)S(=O)(=O)c2ccc(F)cc2)[C@@H](C)CN([C@@H](C)CO)C(=O)c2cc(NC(=O)Nc3cccc4ccccc34)ccc2O1,inactive
9,C[C@@H]1CN([C@H](C)CO)C(=O)c2cc(NC(=O)Nc3ccc4c(c3)OCO4)ccc2O[C@@H](C)CCCCO[C@H]1CN(C)Cc1ccc(C(=O)O)cc1,inactive
10,C[C@H]1CN([C@@H](C)CO)C(=O)c2cc(NC(=O)CCN3CCOCC3)ccc2O[C@H]1CN(C)CC1CCCCC1,inactive
11,C[C@@H]1CCCCO[C@H](CN(C)C)[C@H](C)CN([C@@H](C)CO)C(=O)c2cc(NC(=O)CCCN(C)C)ccc2O1,inactive
12,CN(C)CC#Cc1ccc([C@H]2[C@@H](CO)N3CCCCN(C(=O)CN(C)C)C[C@@H]23)cc1,inactive
13,C[C@@H]1CCCCO[C@H](CN(C)S(=O)(=O)c2cccs2)[C@@H](C)CN([C@@H](C)CO)C(=O)c2cc(NC(=O)CCC(F)(F)F)ccc2O1,inactive
14,Cc1ccc(S(=O)(=O)Nc2ccc3c(c2)C(=O)N([C@H](C)CO)C[C@@H](C)[C@H](CN(C)S(=O)(=O)c2ccc(C)cc2)OCCCC[C@H](C)O3)cc1,inactive
15,NNC(=O)[C@@H]1C(c2ccccc2)[C@H]1C(=O)NN (stereo partly specified),inactive
16,C[C@H](CO)N1C[C@H](C)[C@@H](CN(C)C(=O)C2CCOCC2)Oc2ncc(C#Cc3ccccc3F)cc2C1=O,inactive
17,COc1ccc(S(=O)(=O)Nc2ccc3c(c2)C(=O)N([C@H](C)CO)C[C@H](C)[C@@H](CN(C)Cc2ccc(C(=O)O)cc2)OCCCC[C@@H](C)O3)cc1,inactive
18,O=C(C[C@@H]1CC[C@@H]2[C@H](COC[C@@H](O)CN2C(=O)Nc2ccc(C(F)(F)F)cc2)O1)NCCc1ccncc1,active
